# Measurements taken from PubChem BioAssay AID2066 (NMMLSC, 2009).
# Among all 320,000 compounds or so, about 50 (0.02%) were called active. The full list was thinned out, with actives kept by preference. A number with no mark means an inactive call.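 Rule for the calls: active = GFP response relative to DMSO above a set limit, near screen average plus 3 SD (cut at about 150% in these data); inconclusive = fewer than 70 cells counted for the yeast strain; inactive = the rest.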
# Experiment: yeast AGP1-GFP level changes, GLN3 branch – cell-based, multiplex flow cytometry, S. cerevisiae, MLPCN library, primary screen (AID 2066);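 note: median GFP channel fluorescence of the gated AGP1 strain per well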
# Settings: 3 h, at 10 µM, hits give high values, GFP as percent of DMSO wells
row,SMILES,GFP response vs DMSO
1,CCOc1ccc(N2C(=O)CSC2=NC#N)cc1,88.3%
2,Cn1cccc1C(=O)OCC(=O)c1ccc(Br)s1,100%
3,Cc1cc(C)cc(OCC(=O)OCC(=O)NC2CCCC2)c1,87.5%
4,CCCCn1nc(C(=O)N2CCc3ccccc32)c2ccccc2c1=O,98.5%
5,Cc1nn(Cc2ccccc2)c(C)c1C(=O)N1CCN(CC(=O)Nc2ccccc2Cl)CC1,99.8%
6,Cc1ccc2c(=O)cc(C(=O)NCCc3ccc(S(N)(=O)=O)cc3)oc2c1C,93.5%
7,CN(C)S(=O)(=O)c1cc(C(=O)Nc2ccn(C)n2)c(Cl)cc1Cl,1300% [may fluoresce green] (active)
8,O=C(Nc1c2c(nn1-c1cccc(Cl)c1)CS(=O)(=O)C2)c1cccs1,90.9%
9,O=C(CSc1cccc[n+]1[O-])NCCCc1ccccc1,101%
10,CCc1ccc(NC(=O)C(=O)NNC(=O)c2cccs2)cc1,107%
11,CCC1(C)Cc2c(sc3nnn(CC(=O)Nc4ccc(Cl)cc4)c(=O)c23)CO1 (stereo not given),98%
12,O=C1c2ccccc2C(=O)N1CC1c2ccccc2CCN1S(=O)(=O)c1ccccc1 (stereo not given),96.4%
13,S=c1nc2ccccc2c2nc(-c3cccnc3)[nH]n12,102%
14,CCC(C)(C)NC(=O)C(c1ccc(O)cc1)N(Cc1ccco1)C(=O)CCC(=O)Nc1ccccn1 (stereo not given),100%
15,Cn1nnnc1SCC(=O)Nc1ccccc1C(=O)NC1CC1,102%
16,CC1(C)C(=O)C2(CCCCC2)C(=O)OC1c1cccs1 (stereo not given),103%
17,O=C(CN1CCN(S(=O)(=O)c2cc(Cl)ccc2Cl)CC1)c1ccc(O)c(O)c1,94.9%
18,Cc1ccc(S(=O)(=O)NC2CCCCCC2)cc1,103%
19,CCOC(=O)C(C)n1cnc2scc(-c3ccc(C)c(C)c3)c2c1=O (stereo not given),93.8%
20,CN(C)C(CNC(=O)c1ccc(OCc2cn3ccccc3n2)cc1)c1ccco1 (stereo not given),97.7%
21,O=C(c1cccc(F)c1)N1CCN(c2ccc([N+](=O)[O-])c3cccnc23)CC1,90.5%
22,CCc1ccc(-c2cc3c(=O)n(CC(=O)NCCCN4CCN(Cc5ccccc5)CC4)nc(C)n3n2)cc1,102%
23,CC(C)N1C(=O)N(c2ccccc2)C(C)(O)CC1(C)C (stereo not given),99.2%

row,SMILES,GFP response vs DMSO
1,CC(Sc1nnc(Cc2ccc([N+](=O)[O-])cc2)o1)C(N)=O (stereo not given),97.7%
2,Cc1ccc(NC(=O)CSc2nn3c(=O)c(C)nnc3s2)cc1Cl,93.9%
3,Cc1ccc(S(=O)(=O)Nc2ccc3c(c2)C(=O)N([C@H](C)CO)C[C@@H](C)[C@@H](CN(C)C(=O)Nc2cccc4ccccc24)O3)cc1,96.4%
4,Cc1cccc(Nc2nc3c(S(=O)(=O)c4ccccc4)nnn3c3ccccc23)c1C,224% [may fluoresce green] (active)
5,COC(=O)c1cc(NC(=O)c2cc(C(C)(C)C)nn2Cc2cccc(C)c2)ccc1N1CCOCC1,97%
6,Cc1ccc(S(=O)(=O)c2nnn3c2nc(N2CCN(c4ccccn4)CC2)c2ccccc23)cc1,97.1%
7,O=C1CCC/C=C/C[C@@H](CC(=O)N(CCO)Cc2ccccc2)C(=O)NC[C@H](c2ccccc2)O1,96.8%
8,Cc1cc(C)c(NC(=S)N2CCCC2C(=O)O)c(C)c1 (stereo not given),102%
9,C=CCNC(=S)/N=c1/ccccn1Cc1ccccc1,108%
10,Cc1oc(C(N)=O)cc1COc1ccc(C(N)=O)cc1,101%
11,C/C=C/c1ccc(OCC(=O)NNC(=O)CN(C)S(=O)(=O)c2ccc(C)cc2)c(OC)c1,91.6%
12,O=C(O)CCCCOn1ccnc1,91.2%
13,CC(=O)Nc1ccc(Nc2nc3c(S(=O)(=O)c4ccc(C)c(C)c4)nnn3c3ccccc23)cc1,100%
14,CCOc1ccc(C2NC(=S)NC3=C2CCc2ccccc23)cc1 (stereo not given),103%
15,O=C(Nc1ccc(F)cc1)C1CCCN(S(=O)(=O)c2ccc(-n3cnnn3)cc2)C1 (stereo not given),102%
16,CCC(C)n1c(-c2cc(OC)c(OC)c(OC)c2)nc2nc3ccccc3nc21 (stereo not given),101%
17,Cc1ccc(C)c(NC(=O)CCC(=O)N/N=C2/CC(=O)CC(C)(C)C2)c1,96.2%
18,COc1ccc(S(=O)(=O)N(C)C[C@@H]2Oc3ccc(NS(=O)(=O)c4cn(C)cn4)cc3C(=O)N([C@@H](C)CO)C[C@@H]2C)cc1,91.3%
19,Cc1ccc(S(=O)(=O)NCC(=O)N(CC(=O)NCC2CCCO2)c2cccc(F)c2)cc1 (stereo not given),114%
20,Cc1cc(C(F)(F)F)nn1CC(=O)N1CCCC1,97.4%
21,CC(c1ccccn1)N(C)C(=O)c1ccc2nc(Cc3cccc(Cl)c3)oc2c1 (stereo not given),103%
22,CC(=O)Nc1ccc(S(=O)(=O)NCC(=O)OCC(=O)c2ccc[nH]2)cc1,107%
